Data reported in PubChem BioAssay.
Values joined by “and” are separate entries in the source; they are usually repeats but may differ in a detail not shown here. Equal values may be shown once. Inconclusive results are not listed. The source holds several records for some structures; these can differ, active in one and inactive in another. Active and inactive are the calls of the source.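 Rule for the calls, unless noted: active = compounds whose cell count with miR-34 switched on is under 0.7 times the count with it off; inactive = the rest.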

How the values were obtained:
[1] = P. berghei load reduction in hepatocytes – cell-based, HepG2, luciferase luminescence, HepG2 viability, primary screen (AID 624349; in the data active = parasite load remaining mostly below about 12%, no sharp cut-off; inactive = mostly above about 10%;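 note: 100% = mean of DMSO negative control wells on the same plate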); details: P. berghei liver stage in HepG2, luciferase luminescence, concentration not given here; parasite load remaining: stronger effect = lower value; viability: measured here: HepG2 viability without parasites
[2] = target: 6-phosphogluconate dehydrogenase, decarboxylating (Homo sapiens) (UniProt P52209); test: inhibition of human phosphogluconate dehydrogenase – biochemical, recombinant enzyme, NADPH absorbance, primary screen (AID 1159550;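 active = at least 20% inhibition of 6-phosphogluconate dehydrogenase activity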); details: recombinant 6PGD, NADPH absorbance 341 nm; at 10 µM; stronger effect = higher value
[3] = viability loss in pontine glioma line – cell-based, SU-DIPG-XIII, MIPE4.0, CellTiter-Glo, qHTS, dose response (AID 1347061; cut-off not given, nearly all actives have AC50 up to about 37 µM;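 note: cells exposed to compound for 48 hours before readout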); details: CellTiter-Glo ATP luminescence
[4] = viability loss in pontine glioma line – cell-based, JHH-DIPG-1, MIPE4.0, CellTiter-Glo, qHTS, dose response (AID 1347062; cut-off not given, nearly all actives have AC50 up to about 27 µM); details: JHH-DIPG-1 viability, CellTiter-Glo ATP luminescence
[5] = viability loss in pontine glioma line – cell-based, SU-DIPG-IV, MIPE4.0, CellTiter-Glo, qHTS, dose response (AID 1347063; cut-off not given, nearly all actives have AC50 up to about 30 µM;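 note: compound exposure lasted 48 hours before the viability readout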); details: CellTiter-Glo ATP luminescence
[6] = viability loss with induced miR-34 in A549 – imaging, A549 dox-inducible miR-34, nuclei and caspase counts, primary screen (AID 1347080); details: A549 miR-34 inducible, Hoechst nuclei count, 48 h
[7] = target: NAD(+) hydrolase SARM1 (Homo sapiens) (UniProt Q6SZW1); test: blocking NAD cleavage by SARM1 SAM-TIR – cell lysate, NAD-Glo luminescence (AID 1508614;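 active = compound whose remaining NAD level is above about 45 nM, limit read from the data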;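 note: higher remaining NAD means stronger inhibition of SARM1 NADase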); details: SAM-TIR HEK293T lysate NADase, at 1 µM, stronger effect = higher value
[8] = target: Mitogen-activated protein kinase 7 (Homo sapiens) (UniProt Q13164); test: Gal4-ERK5 driven luciferase induction – cell-based, HTS, primary screen (AID 1508626;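 active = luciferase signal above three times the same-plate solvent-only control wells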;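 note: luciferase driven by Gal4-ERK5 fusion binding five Gal4 sites before minimal TATA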); details: HeLa Gal4-ERK5 transactivation, 18 h, at 5 µM, stronger effect = higher value
[9] = galactose survival enhancers in mitochondrial complex I cybrids – cell-based, galactose medium, ATP luminescence, primary screen (AID 1645843;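 active = z-score of at least 1.8 in each of two replicates, scored against plate mean and spread of sample wells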;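 note: positive z means more ATP and so rescue of galactose-driven cybrid death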); details: complex I mutant cybrid cells, 72 h, stronger effect = higher value
[10] = MELAS cybrid and Rieske KO viability enhancers – cell-based, MELAS cybrids, Rieske KO mouse fibroblasts, CellTiter-Glo, primary screen (AID 1508586;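 active = mean z-score across replicates of 1.96 or higher in either the MELAS or the Rieske mutant cell line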;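 note: z relative to plate mean and SD of compound and empty wells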); details: low glucose
[11] = growth inhibition, single agent or in combination, cell-based, chromothripsis tumors, cisplatin or BGB combos (AID 1671449; in the data active = inhibition above about 80%;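 note: cells exposed for 96 hours; 0% = vehicle DMSO and 100% = killing by high DMSO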); details: LFS_MB_P medulloblastoma cells
[12] = growth inhibition, single agent and combos, cell-based, chromothripsis tumors, cisplatin or BGB combos (AID 1671450; in the data active = inhibition above about 80%;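 note: cells exposed to compound for four days; 0% = vehicle DMSO and 100% = cell killing by high DMSO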); details: HDN33 neuroblastoma cells, stronger effect = higher value
[13] = growth inhibition, single agents and combos, ICB984, cell-based, cisplatin or BGB combos, synergistic combos for chromothripsis tumors (AID 1671451; call rule not given here;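 note: cells exposed for 96 hours before readout; 0% = vehicle DMSO and 100% = killing by high DMSO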); details: ICB984 medulloblastoma cells, drug combinations, stronger effect = higher value
[14] = growth inhibition, single agents and combos, LFS_MB_1R, cell-based, cisplatin or BGB combos, synergistic combos for chromothripsis tumors (AID 1671452; in the data active = inhibition above about 80%;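 note: cells exposed for 96 hours before readout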); details: LFS_MB_1R medulloblastoma cells, stronger effect = higher value
[15] = growth inhibition, single agents and combos, HTB85, cell-based, BGB or cisplatin IC20 combos, synergistic combos for chromothripsis tumors (AID 1671453; in the data active = inhibition above about 80%;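 note: cells exposed for 96 hours before readout; 0% = vehicle DMSO and 100% = high DMSO killing control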); details: HTB85 osteosarcoma cells, drug combinations, stronger effect = higher value
[16] = growth inhibition, MDA-MB-436, cell-based, BGB or cisplatin combos, synergistic combos for chromothripsis tumors (AID 1671458; call rule not given here;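 note: cells exposed for 96 hours; 0% = vehicle DMSO and 100% = killing by high DMSO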); details: MDA-MB-436 breast carcinoma growth inhibition, drug combinations, stronger effect = higher value
[17] = BT084 cell growth, single and combined drugs, ICGC_MB145, cisplatin and BGB IC40 combos (AID 1671461; in the data active = inhibition above about 80%;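 note: cells exposed to drugs for 96 hours; 0% = vehicle DMSO and 100% = high DMSO full killing control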); details: BT084 medulloblastoma cells, drug combinations, stronger effect = higher value
[18] = RCMB18 cell growth, single agent and combined, cisplatin and BGB IC40 combos (AID 1671462; in the data active = inhibition above about 80%;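 note: cells exposed to compound for four days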); details: RCMB18 medulloblastoma cells, stronger effect = higher value
[19] = CRL1545 cell growth, single agent and combined, cisplatin and BGB IC20 combos (AID 1671464; in the data active = inhibition above about 80%;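 note: cells exposed to compound for 96 hours before readout; 0% = vehicle DMSO and 100% = high DMSO killing control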); details: CRL1545 osteosarcoma cells, stronger effect = higher value
[20] = stronger effect = lower value, cell number ratio, induced over uninduced
[21] = measured here: relative caspase fold change +Dox/-Dox
[22] = measured here: total cells with miR-34 induction, stronger effect = lower value
[23] = measured here: total cells without miR-34 induction
[24] = MELAS cybrid survival, CellTiter-Glo 48 h, stronger effect = higher value
[25] = Rieske KO mouse fibroblast survival, CellTiter-Glo 72 h
[26] = measured here: combination with BGB IC40, at 0.05 µM
[27] = measured here: with BGB IC20 combination, at 0.5 µM
[28] = measured here: with cisplatin IC20 combination, at 0.5 µM
[29] = measured here: combination with cisplatin, at 0.5 µM

Chain of 6-phosphogluconate dehydrogenase, decarboxylating (Homo sapiens) (P52209 whole entry, looked up): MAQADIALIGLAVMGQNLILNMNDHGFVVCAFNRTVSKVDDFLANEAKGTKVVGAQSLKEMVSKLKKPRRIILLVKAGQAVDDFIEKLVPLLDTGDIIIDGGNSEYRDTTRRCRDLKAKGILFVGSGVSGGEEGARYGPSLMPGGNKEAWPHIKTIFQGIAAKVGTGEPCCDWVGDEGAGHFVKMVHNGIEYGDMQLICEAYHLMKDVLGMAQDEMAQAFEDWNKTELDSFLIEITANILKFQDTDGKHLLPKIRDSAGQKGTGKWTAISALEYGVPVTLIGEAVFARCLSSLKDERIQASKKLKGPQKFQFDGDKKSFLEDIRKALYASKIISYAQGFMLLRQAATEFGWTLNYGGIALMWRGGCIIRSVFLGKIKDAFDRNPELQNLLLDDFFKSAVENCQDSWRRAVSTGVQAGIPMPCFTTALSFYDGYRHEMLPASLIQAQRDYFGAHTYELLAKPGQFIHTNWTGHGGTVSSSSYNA
Chain of Mitogen-activated protein kinase 7 (Homo sapiens) (Q13164 whole entry, looked up, the tested form may be a part): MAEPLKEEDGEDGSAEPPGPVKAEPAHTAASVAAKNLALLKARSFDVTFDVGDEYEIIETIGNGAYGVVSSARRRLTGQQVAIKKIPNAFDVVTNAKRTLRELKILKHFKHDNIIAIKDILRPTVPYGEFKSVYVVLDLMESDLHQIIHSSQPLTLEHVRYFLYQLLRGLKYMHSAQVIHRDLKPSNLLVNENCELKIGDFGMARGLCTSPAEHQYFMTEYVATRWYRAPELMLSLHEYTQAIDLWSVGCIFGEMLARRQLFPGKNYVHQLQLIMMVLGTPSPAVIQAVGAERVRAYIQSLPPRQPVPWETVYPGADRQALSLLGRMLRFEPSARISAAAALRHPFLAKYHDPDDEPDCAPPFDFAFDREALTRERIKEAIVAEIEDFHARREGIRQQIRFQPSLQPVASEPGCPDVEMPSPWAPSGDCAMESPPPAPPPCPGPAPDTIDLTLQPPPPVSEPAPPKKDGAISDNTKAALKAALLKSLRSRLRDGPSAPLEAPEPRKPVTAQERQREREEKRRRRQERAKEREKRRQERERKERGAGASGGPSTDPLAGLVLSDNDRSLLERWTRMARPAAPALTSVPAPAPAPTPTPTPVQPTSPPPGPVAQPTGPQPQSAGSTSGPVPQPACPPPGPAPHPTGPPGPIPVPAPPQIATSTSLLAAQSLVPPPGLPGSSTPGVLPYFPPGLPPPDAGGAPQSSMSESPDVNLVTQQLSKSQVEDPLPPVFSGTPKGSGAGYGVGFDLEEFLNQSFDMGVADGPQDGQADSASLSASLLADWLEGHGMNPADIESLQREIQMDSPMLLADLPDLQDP
Chain of NAD(+) hydrolase SARM1 (Homo sapiens) (Q6SZW1 whole entry, looked up, the tested form may be a part): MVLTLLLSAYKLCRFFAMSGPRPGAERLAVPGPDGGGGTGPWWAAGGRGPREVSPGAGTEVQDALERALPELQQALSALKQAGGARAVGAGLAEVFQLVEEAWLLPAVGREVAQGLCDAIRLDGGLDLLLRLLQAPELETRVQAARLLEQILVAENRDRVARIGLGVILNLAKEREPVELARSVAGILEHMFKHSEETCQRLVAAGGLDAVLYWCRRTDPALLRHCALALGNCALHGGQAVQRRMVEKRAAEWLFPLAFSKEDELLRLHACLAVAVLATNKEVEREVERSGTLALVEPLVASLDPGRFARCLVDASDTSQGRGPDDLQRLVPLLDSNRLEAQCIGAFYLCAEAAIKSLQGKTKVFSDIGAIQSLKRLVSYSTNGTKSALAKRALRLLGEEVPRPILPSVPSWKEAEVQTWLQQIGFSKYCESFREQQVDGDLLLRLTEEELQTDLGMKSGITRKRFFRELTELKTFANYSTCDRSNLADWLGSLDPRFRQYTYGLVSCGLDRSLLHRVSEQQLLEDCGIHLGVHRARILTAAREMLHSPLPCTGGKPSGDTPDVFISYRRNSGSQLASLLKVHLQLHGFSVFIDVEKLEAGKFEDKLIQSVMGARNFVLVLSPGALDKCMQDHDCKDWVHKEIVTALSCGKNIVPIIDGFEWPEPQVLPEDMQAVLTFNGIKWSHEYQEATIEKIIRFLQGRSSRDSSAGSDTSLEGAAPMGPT

CCC(=O)NCC[C@@H]1CCc2ccc3c(c21)CCO3
parasite load remaining [1]: 159% (inactive) and -0.665% (active)
viability [1]: 88.5% and 95.2%
inhibition [2]: 11.8% (inactive)
outcome [3]: inactive
outcome [4]: inactive
outcome [5]: inactive
fold change [6, 20]: 0.882 (inactive)
fold change [6, 21]: 7.18
cell count [6, 22]: 11800
cell count [6, 23]: 13400
remaining NAD [7]: 10 nM (inactive)
luciferase signal [8]: 72 AU (inactive)

O=C(O)C1=CCCNC1
inhibition [2]: -3.98% (inactive)
fold change [6, 20]: 0.989 (inactive) and 0.96 (inactive)
fold change [6, 21]: 0.827 and 0.802
cell count [6, 22]: 8890 and 8940
cell count [6, 23]: 8980 and 9310
luciferase signal [8]: 48 AU (inactive)
z-score [9]: 0.54 (inactive) and -0.25 (inactive)

Nc1ccn([C@@H]2O[C@H](CO)[C@@H](O)[C@H]2O)c(=O)n1
inhibition [2]: -4.47% (inactive)
outcome [3]: inactive
outcome [4]: inactive
luciferase signal [8]: 60 AU (inactive)

COc1cc2c(c(OC)c1OC)-c1ccc(OC)c(=O)cc1C(NC(C)=O)CC2 (stereo unspecified)
inhibition [2]: -26.1% (inactive)
fold change [6, 20]: 0.969 (inactive)
fold change [6, 21]: 1.26
cell count [6, 22]: 1510
cell count [6, 23]: 1550
z-score [9]: -0.44 (inactive)

O=C(O)c1c2ccccc2cc2ccccc12
inhibition [2]: -1.37% (inactive)
fold change [6, 20]: 0.92 (inactive)
fold change [6, 21]: 0.787
cell count [6, 22]: 9100
cell count [6, 23]: 9890
luciferase signal [8]: 56 AU (inactive)
z-score [9]: 0.475 (inactive)

N=c1ccn2c(n1)O[C@H]1[C@H](O)[C@@H](CO)O[C@H]12
parasite load remaining [1]: 29.5% (inactive)
viability [1]: 73.5%
inhibition [2]: -4.99% (inactive)
outcome [3]: inactive
outcome [4]: inactive
fold change [6, 20]: 1.14 (inactive)
fold change [6, 21]: 1
cell count [6, 22]: 3040
cell count [6, 23]: 2660
z-score [10, 24]: -0.885 (inactive)
z-score [10, 25]: -0.24
remaining NAD [7]: 10 nM (inactive)
luciferase signal [8]: 44 AU (inactive)
z-score [9]: -1.8 (inactive)
inhibition ([11]; at 0.5 µM, stronger effect = higher value): -28.5% (inactive)
inhibition ([11]; measured here: combination with BGB IC20, at 0.005 µM): -22.6%
inhibition ([11]; measured here: combination with BGB IC40, at 0.005 µM): -23.7%
inhibition [11, 26]: -32.2%
inhibition ([11]; measured here: combination with cisplatin, at 0.5 µM, stronger effect = higher value): -58.3%
inhibition ([11]; measured here: combination with cisplatin, at 5 µM, stronger effect = higher value): 86.6%
inhibition ([12]; BGB combo, at 5 µM): 85.1%
inhibition ([12]; at 0.5 µM): 76.6% (inactive)
inhibition ([12]; cisplatin combo, at 5 µM): 80.9%
inhibition [12, 27]: 82.4%
inhibition [12, 28]: 69.1%
inhibition ([12]; single agent, at 5 µM): 81.4%
inhibition ([13]; BGB IC20 combo, at 0.005 µM): -16.9%
inhibition ([13]; BGB IC40 combo, at 0.005 µM): -39.5%
inhibition ([13]; BGB IC40 combo, at 0.05 µM): -9.88%
inhibition ([13]; at 0.5 µM): -19.6% (inactive)
inhibition ([13]; cisplatin combo, at 0.05 µM): -12.9%
inhibition ([13]; cisplatin combo, at 0.5 µM): -20.7%
inhibition ([13]; cisplatin combo, at 5 µM): -55.6%
inhibition ([13]; measured here: 5 uM single agent, at 5 µM): -6.48%
inhibition ([14]; at 0.5 µM): -7.06% (inactive)
inhibition [14, 26]: -18.8%
inhibition [14, 29]: 43.5%
inhibition ([14]; measured here: combination with cisplatin, at 5 µM): 68.2%
inhibition ([15]; at 0.5 µM): 32.7% (inactive)
inhibition ([15]; measured here: with BGB IC20, at 0.5 µM): 1.49%
inhibition ([15]; measured here: with BGB IC20, at 5 µM): 23.6%
inhibition ([15]; measured here: with cisplatin IC20, at 0.5 µM): 44.8%
inhibition ([15]; measured here: with cisplatin IC20, at 5 µM): 50.9%
inhibition ([15]; single agent, at 5 µM): 64.3%
inhibition ([16]; at 0.5 µM): 14% (inactive)
inhibition ([16]; measured here: BGB combination, at 0.5 µM): 5.47%
inhibition ([16]; measured here: BGB combination, at 5 µM): 33.7%
inhibition ([16]; measured here: cisplatin combination, at 0.5 µM): 0.616%
inhibition ([16]; measured here: cisplatin combination, at 5 µM): 57.3%
inhibition ([17]; at 0.5 µM): -29.7% (inactive)
inhibition ([17]; cisplatin combination, at 0.5 µM): 2.2%
inhibition ([17]; cisplatin combination, at 5 µM): 58.5%
inhibition ([17]; measured here: BGB IC40 combination 0.05 uM, at 0.05 µM): -14%
inhibition ([17]; single agent, at 5 µM): -28.9%
inhibition ([18]; at 0.5 µM): -18% (inactive)
inhibition ([18]; cisplatin combo, at 5 µM): 61%
inhibition ([18]; measured here: BGB IC40 combination, at 0.05 µM): -21.5%
inhibition [18, 29]: 11.8%
inhibition ([18]; single agent, at 5 µM): -26.3%
inhibition ([19]; at 0.5 µM): -32.9% (inactive)
inhibition [19, 27]: -44.9%
inhibition [19, 28]: -29.7%
inhibition ([19]; single agent, at 0.05 µM): -73.2%
inhibition ([19]; single agent, at 5 µM): 23.2%

COc1cccc(OC)c1OCCNCC1COc2ccccc2O1 (stereo unspecified)
inhibition [2]: 18.8% (inactive)
fold change [6, 20]: 0.967 (inactive) and 0.92 (inactive)
fold change [6, 21]: 1.13 and 0.877
cell count [6, 22]: 8030 and 7680
cell count [6, 23]: 8310 and 8340
z-score [9]: -0.59 (inactive) and -0.815 (inactive)

COc1c(O)cc2c(c1O)[C@@H]1O[C@H](CO)[C@@H](O)[C@H](O)[C@H]1OC2=O
inhibition [2]: 2.56% (inactive)
outcome [3]: inactive
outcome [4]: inactive
outcome [5]: inactive
luciferase signal [8]: 48 AU (inactive)

O=C(/C=C/c1ccc(O)c(O)c1)O[C@H](Cc1ccc(O)c(O)c1)C(=O)O
inhibition [2]: -3.01% (inactive)
fold change [6, 20]: 0.903 (inactive) and 0.98 (inactive)
fold change [6, 21]: 1.31 and 0.699
cell count [6, 22]: 5220 and 9720
cell count [6, 23]: 5780 and 9920
luciferase signal [8]: 44 AU (inactive)
z-score [9]: 0.02 (inactive)

C=C1C(=O)O[C@H]2[C@H]1CC/C(C)=C/CC[C@@]1(C)O[C@@H]21
inhibition [2]: 4.61% (inactive)
fold change [6, 20]: 0.99 (inactive)
fold change [6, 21]: 0.618
cell count [6, 22]: 8550
cell count [6, 23]: 8630
z-score [9]: 1.27 (inactive)

COc1ccc([C@@H]2CC(=O)c3c(O)cc(O[C@@H]4O[C@H](CO[C@@H]5O[C@@H](C)[C@H](O)[C@@H](O)[C@H]5O)[C@@H](O)[C@H](O)[C@H]4O)cc3O2)cc1O
parasite load remaining [1]: 169% (inactive)
viability [1]: 116%
inhibition [2]: 1.33% (inactive)
AC50 [3]: 14.8 µM (active)
outcome [5]: inactive
fold change [6, 20]: 0.851 (inactive)
fold change [6, 21]: 2.5
cell count [6, 22]: 8600
cell count [6, 23]: 10100
z-score [10, 24]: -0.52 (inactive)
z-score [10, 25]: -0.165
luciferase signal [8]: 88 AU (inactive)
